Measured values from ChEMBL document CHEMBL3433997, “St. Jude Leishmania screening dataset” (2016).

These compounds were tested against Solute carrier family 2, facilitated glucose transporter member 1 (Homo sapiens) (UniProt P11166) (assay: ST_JUDE_LEISH: Cytotoxicity at 2uM final concentration against transgenic Leishmania Mexicana promastigotes LmGLUT1 that are glucose transport deficient and complemented with the human glucose transporter GLUT1. Activity is measured by DNA content using SYBR green in vitro).
Sequence of Solute carrier family 2, facilitated glucose transporter member 1 (Homo sapiens) (P11166 whole entry): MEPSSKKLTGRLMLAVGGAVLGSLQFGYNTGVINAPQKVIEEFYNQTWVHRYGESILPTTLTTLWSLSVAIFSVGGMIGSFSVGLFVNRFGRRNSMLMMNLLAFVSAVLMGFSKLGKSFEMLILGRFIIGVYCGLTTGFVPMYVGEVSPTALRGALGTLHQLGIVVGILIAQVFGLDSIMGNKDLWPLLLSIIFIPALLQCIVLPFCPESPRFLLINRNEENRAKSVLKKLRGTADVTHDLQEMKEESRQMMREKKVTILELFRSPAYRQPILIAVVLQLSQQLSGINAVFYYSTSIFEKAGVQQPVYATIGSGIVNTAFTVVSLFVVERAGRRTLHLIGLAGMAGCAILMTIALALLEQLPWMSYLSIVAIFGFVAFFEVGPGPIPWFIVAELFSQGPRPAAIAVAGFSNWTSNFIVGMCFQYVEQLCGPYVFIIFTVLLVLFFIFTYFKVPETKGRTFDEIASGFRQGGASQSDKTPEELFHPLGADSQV
Format: functional
With `Cc1nc(N)nc(N)c1OCCCCCCOc1ccccc1` the inhibition was 2.38%. `FC(F)(F)c1ccc2[nH]c(-c3ccc(-c4ccc(CNCCc5ccncc5)cc4)cc3)nc2c1` gave an inhibition of 1.37%. `COc1ccc(-c2ccc(CNCc3ccccc3)cc2)cc1S(=O)(=O)NCCN1CCCC1` gave an inhibition of 4.97%. Compound `COc1ccc2ccccc2c1C=NN=c1cc(C)[nH]c2c(C)cccc12` has an inhibition of 1.52%. `CC(CN1CCN(C)CC1)C(=O)Nc1cccc(-c2ccc(-c3nc4ccccc4[nH]3)s2)c1` (stereo unspecified) gave an inhibition of -1.1%. `Oc1cccc2ccc(Nc3ccccn3)nc12` gave an inhibition of 0.94%. `CN(C)Cc1ccc2cc(NC(=O)c3ccc(-c4ccc(Cl)cc4)cc3)ccc2c1` was tested, and the inhibition was -1.97%. Work on `COc1ccc2nc3cc(Cl)ccc3c(NCCO)c2c1` yielded an inhibition of 2.8%. `CCCCCCNc1cc(C)nc(NC(=N)Nc2cccc(C(F)(F)F)c2)n1` was tested, and the inhibition was 1.36%. Work on `COc1ccc(-c2cc(NCc3ccc(-n4ccnc4)cc3)nc(Nc3ccccc3)n2)cc1` yielded an inhibition of 2.37%. `O=C1c2ccc([N+](=O)[O-])cc2C(=O)N1c1ccc2[nH]ncc2c1` showed an inhibition of 2.79%. Work on `O=C(C=Cc1ccc(Cl)c(Cl)c1)NCCCCCN1CCC(CCNC(=O)c2cccc3ccccc23)CC1` yielded an inhibition of 4.11%. `C=CC(C)C1OC(=O)c2cc(OC)cc(OC)c21` (stereo unspecified) gave an inhibition of 92.2%. For `OC(c1ccccc1)C1CN(Cc2ccccc2)CCC1(O)c1ccccc1` (stereo unspecified), the inhibition was 8.06%. With `CC(C)(Oc1ccc(Cl)cc1)C(=O)NCCC1CCN(CCCCCNC(=O)/C=C/c2ccc(Cl)c(Cl)c2)CC1` the inhibition was 6.53%. In the case of `COc1ccc(S(=O)(=O)Nc2cc(Br)cc3c2OCCC3)cc1N1CCN(C(=O)C(Cl)(Cl)Cl)CC1`, the inhibition is reported as -1.16%.
